Screens from PubChem.
AMA1-RON2 inh: qHTS for Inhibitors of AMA1-RON; Towards Development of Antimalarial Drug Lead: Primary Screen; AlphaScreen AMA1-biotinylated RON2 peptide binding; Potency, µM (titrated, usually from 58.2 µM), for inactives: top-dose activity change, negative = inhibition, most hits filed as inhibitors; 0.2% of 360,000 active;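 note: 0% = vehicle wells and -100% = peptide control; nearly all actives have a fitted effect of over 45% in size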
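AMA1 (3D7) with his tag at 25 nM final met compounds first, then biotinylated RON2 peptide at 25 nM; detection used donor plus acceptor beads, 10 µg/mL apiece, read by AlphaScreen after 30 min at room temperature.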
NS1 inh: qHTS Assay for Inhibitors of Influenza NS1 Protein Function; Potency, µM (titrated, usually from 46.1 µM), for inactives: top-dose activity, positive = more growth; 0.4% of 270,000 active; calls by dose curve; note: actives are rising curves; nearly all actives have a fitted effect of over 50% in size
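Compounds were scored for reversing the slow growth caused by influenza A NS1 in S. cerevisiae, measured by optical density at 600 nm. Assay medium contained 2% galactose at pH 6.0; NS1-free yeast of the same strain were the positive control.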
Pf growth 48h: Primary qHTS for delayed death inhibitors of the malarial parasite plastid, 48 hour incubation; 5.9% of 310,000 active; P. falciparum luciferase growth in erythrocytes, 48 h; Potency, µM (top dose mostly 28.7 µM), without a hit: at the top dose activity change, negative = inhibition, hits mostly inhibitors; note: % is set by controls: 0 for no effect and ±100 for the full control effect
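Firefly luciferase activity from engineered P. falciparum reports growth; inhibitors lower the luminescent signal. Cultures contained 2% hematocrit erythrocytes at 0.1% final parasitemia.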
Sm TGR inh: qHTS Assay for the Inhibitors of Schistosoma Mansoni Peroxiredoxins; 3% of 360,000 active; Potency, µM (top dose mostly 114 µM), inactives show at the top dose activity change, negative = inhibition, hits mostly inhibitors; AID 485364, 2010; purified TGR, DTNB reduction, TNB absorbance 405 nm; Schistosoma mansoni thioredoxin glutathione reductase (TGR), Q962Y6; note: % is set by controls: 0 for no effect and ±100 for the full control effect; nearly all actives have a fitted effect of over 60% in size
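Kinetic colorimetric format: TGR-catalysed, NADPH-driven DTNB reduction monitored via TNB absorbance. Enzyme dispensed at 20 nM; compound exposure 15 min at room temperature before reaction start.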
Pf growth 96h: Primary qHTS for delayed death inhibitors of the malarial parasite plastid, 96 hour incubation | P. falciparum luciferase reporter growth, 96 h | Potency, µM (doses to about 28.7 µM), inactives show top-dose activity change, negative = inhibition, most hits filed as inhibitors | 6.9% of 320,000 active; note: % is set by controls: 0 for no effect and ±100 for the full control effect
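P. falciparum expressing integrated firefly luciferase, in erythrocytes at 2% hematocrit, 0.05% parasitemia, incubated with compounds 96 h at 37 C, 5% CO2. Growth inhibition read as loss of luminescence; two-generation exposure targets delayed-death apicoplast inhibitors.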
Active calls of the source: *; [ ] = another dose, or the depositor's remark. Sampled rows, rich in hits. Any-hit rate of the full collection: about 11%. Unless noted, calls come from the whole dose curve; as a rule, active = well fitted curve in the direction sought with a large enough effect; inconclusive = small, poorly fitted or top-dose-only effect, or another doubt; inactive = no such curve, though single readings can be large; an effect the other way counts as inactive or inconclusive. Potency is the fitted concentration of half-maximal effect.

Screening COC(=O)c1cc(C(=O)OCC(=O)c2ccc3c(c2)NC(=O)CO3)cc([N+](=O)[O-])c1 returned AMA1-RON2 inh -18%, Pf growth 48h 5%, Sm TGR inh 40µM* and Pf growth 96h 2%.
c1ccc(C2=NN(c3ccccc3)CC2)cc1 was read as AMA1-RON2 inh 112%, NS1 inh -5%, Pf growth 48h 148%, Sm TGR inh 5µM* and Pf growth 96h 137%.
O=[N+]([O-])c1ccc(OCC(O)CN(CCO)CCO)cc1 (centres undefined) was read as AMA1-RON2 inh -3%, NS1 inh -2%, Pf growth 48h 37%, Sm TGR inh -4% and Pf growth 96h 46%.
`Cc1cc(C)c2[nH]c(=O)c(CN(Cc3ccc4c(c3)OCO4)Cc3nnnn3C3CCCC3)cc2c1` gave AMA1-RON2 inh -13%, NS1 inh 20%, Pf growth 48h 12µM*, Sm TGR inh 5% and Pf growth 96h 0%.
O=C(CCCN1C(=O)c2ccccc2C1=O)Nc1cccc(S(=O)(=O)NC2=NCCC2)c1 was read as AMA1-RON2 inh -2%, NS1 inh 4%, Pf growth 48h inconclusive, Sm TGR inh -2% and Pf growth 96h -8%.
CCCn1c(CC)nc([N+](=O)[O-])c1Sc1ncn[nH]1 was read as AMA1-RON2 inh 11%.
`CCOc1ccc(N(CC(=O)NN=C2CCN(C)CC2)S(=O)(=O)c2ccc(Br)cc2)cc1` gave AMA1-RON2 inh -2%, NS1 inh inconclusive, Pf growth 48h -3%, Sm TGR inh -6% and Pf growth 96h 15µM*.
Screening Cc1nc(SC2CC(=O)N(c3ccccc3)C2=O)nc2c1CCCC2 (centres undefined) returned AMA1-RON2 inh -11%, NS1 inh -22%, Pf growth 48h 6%, Sm TGR inh -23% and Pf growth 96h inconclusive.
For COc1ccccc1-n1c(SCC(=O)N2CCOCC2)nc(O)cc1=O the results were AMA1-RON2 inh -5%, NS1 inh inconclusive, Pf growth 48h inconclusive, Sm TGR inh 3% and Pf growth 96h inconclusive.
For O=C(c1cc(-c2ccco2)on1)N1CCc2ccccc2C1 the results were AMA1-RON2 inh 13%, NS1 inh -6%, Pf growth 48h 16% and Sm TGR inh 13µM*.
Screening O=S(=O)(O)n1ccnc1 (tested in a mixture with another compound) returned NS1 inh -1%.
For CCCCn1nc2cc(C(=O)NCC34CC5CC(CC(C5)C3)C4)ccc2c1OC the results were AMA1-RON2 inh 4%, NS1 inh 1%, Pf growth 48h inconclusive, Sm TGR inh 16% and Pf growth 96h 15µM*.
CCCc1c(C(=O)Nc2cc(C)on2)cnn1-c1ccccc1 was read as AMA1-RON2 inh -4%, NS1 inh 1%, Pf growth 48h inconclusive, Sm TGR inh 0% and Pf growth 96h 9.3µM*.
`Cc1ccc2nc(N3C(=O)C(O)=C(C(=O)c4ccc(C)o4)C3c3ccco3)sc2c1` (centres undefined) gave AMA1-RON2 inh -10%, Pf growth 48h 52%, Sm TGR inh inconclusive and Pf growth 96h 6.7µM*.
Screening COc1ccc(NC(=O)COC(=O)c2cccc(S(=O)(=O)N(C)C)c2)cc1 returned AMA1-RON2 inh -2%, Pf growth 48h 75%[5.75 µM], Sm TGR inh 0% and Pf growth 96h 56%[5.75 µM].
`CCc1ccccc1NC(=O)CCC(=O)N1CC(C)Oc2ccc(C)cc21` (centres undefined) gave Sm TGR inh 0%.
Screening O=C(CN1C(=O)/C(=C/c2ccco2)SC1=S)Nc1ccc(C(=O)O)c(O)c1 returned AMA1-RON2 inh -6%, NS1 inh inconclusive, Pf growth 48h 16%, Sm TGR inh 14µM* and Pf growth 96h inconclusive.
Screening CCOC(=O)N1CCC(=NNc2ccnc3cc(Cl)ccc23)CC1 returned AMA1-RON2 inh -4%, Pf growth 48h inconclusive, Sm TGR inh inconclusive and Pf growth 96h 2.6µM*.
Screening COc1ccccc1C(=O)Nc1nnc(SCc2cc(=O)c3ccccc3[nH]2)s1 returned Sm TGR inh -1%.
For CCc1ccc(NC(=O)c2ccc(-n3cncn3)c([N+](=O)[O-])c2)cc1 the results were AMA1-RON2 inh -16%, Pf growth 48h 12µM*, Sm TGR inh 2% and Pf growth 96h inconclusive.
Screening CC(NC(=O)C1CCN(S(=O)(=O)c2ccccc2)CC1)c1ccccc1 (centres undefined) returned AMA1-RON2 inh 0%, NS1 inh -21%, Pf growth 48h -8%, Sm TGR inh -2% and Pf growth 96h -11%.
For Cc1nccn1-c1c2c(c(C#N)c3nc4ccccc4n13)CCC2 the results were AMA1-RON2 inh -1%, NS1 inh -6%, Pf growth 48h -17%, Sm TGR inh 25µM* and Pf growth 96h 19%.
Screening CN(C)c1ccc(N=Nc2nccs2)cc1 returned AMA1-RON2 inh 11µM*.
Screening COc1ccc(N(C(=O)c2ccco2)C(C(=O)NC2CCCC2)c2cccs2)cc1 (centres undefined) returned AMA1-RON2 inh 9%, NS1 inh -3%, Pf growth 48h -27%, Sm TGR inh 0% and Pf growth 96h -13%.
Screening COc1nc(-c2ccc(C)cc2)ccc1-c1noc(-c2ccc(C(C)(C)C)cc2)n1 returned Sm TGR inh -1%.
For COc1ccc(-c2nn(-c3ccccc3)cc2C(=O)N(C)C)cc1 the results were AMA1-RON2 inh -4%, NS1 inh -2%, Pf growth 48h 34%, Sm TGR inh 0% and Pf growth 96h inconclusive.
Screening Cc1ccc(OCC(=O)Nc2cc(S(=O)(=O)N3CCCCC3)ccc2N2CCN(C)CC2)c(C)c1 returned AMA1-RON2 inh inconclusive, Pf growth 48h 2.3µM*, Sm TGR inh -9% and Pf growth 96h 1.5µM*.
Screening COc1ccc(-n2c(CN3CCN(c4ccccc4OC)CC3)nc3ccc([N+](=O)[O-])cc3c2=O)c(OC)c1 returned AMA1-RON2 inh 0%, NS1 inh 7%, Pf growth 48h 13µM*, Sm TGR inh inconclusive and Pf growth 96h -18%.
`CCc1ccc(N(CC(=O)NC2CCCCC2)S(=O)(=O)c2c(C)noc2C)cc1` gave AMA1-RON2 inh 1%, NS1 inh 5%, Sm TGR inh 0% and Pf growth 96h 1.9µM*.
